Only some compounds are listed: those with a hit (about 4.6% of all), similar ones and a draw of the others.
D1 ag: agonists of human D1 dopamine receptor; HEK293 T-REx D1 cells, calcium flux, agonist mode; activation, % at 2 µM; 1% of 360,000 active; AID 504660; further: 0% is about no effect
Target sequence (P21728 whole entry, looked up): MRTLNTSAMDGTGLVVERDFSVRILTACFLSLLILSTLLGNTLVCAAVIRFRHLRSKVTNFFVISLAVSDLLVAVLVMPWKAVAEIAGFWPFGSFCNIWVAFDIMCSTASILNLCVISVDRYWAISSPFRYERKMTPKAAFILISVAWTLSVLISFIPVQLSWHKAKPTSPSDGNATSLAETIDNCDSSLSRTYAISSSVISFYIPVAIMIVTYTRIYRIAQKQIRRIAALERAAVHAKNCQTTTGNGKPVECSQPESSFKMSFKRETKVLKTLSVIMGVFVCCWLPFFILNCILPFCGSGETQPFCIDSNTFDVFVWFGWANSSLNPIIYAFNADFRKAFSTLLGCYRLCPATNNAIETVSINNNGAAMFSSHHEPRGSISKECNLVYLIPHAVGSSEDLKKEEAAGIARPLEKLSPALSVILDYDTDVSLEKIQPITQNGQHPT
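Inducible HEK293 T-REx D1 cells, force-coupled to calcium signalling, were plated at 4000 cells/well with tetracycline and held overnight at 30 C. After no-wash calcium dye loading, compound-evoked calcium rise over 180 s flagged agonists.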
TRHR ag: TRH receptor (human) agonism | TRHR cells, calcium flux fluo-8, FDSS agonist mode | activation, % at 2 µM | 0.18% of 360,000 active; further: 0% is about no effect
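Read-out: compound-evoked intracellular calcium rise in TRHR cells, fluo-8 dye, kinetic FDSS fluorescence at 1 s/cycle following a 10-cycle baseline. Cells cultured overnight before dye loading (30 min–1.5 h, RT).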
D1 antag: blocks dopamine activation of the human D1 receptor; AID 504652; 3.2% of 360,000 active; activity change, negative = inhibition, % at 10 µM; HEK293 TREx D1 cells, calcium flux, dopamine EC80; hits give low values; in the data active means activity change below about -30%; further: on the % scale 0 is the no-effect control and ±100 the full control effect
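Using tetracycline-induced force-coupled D1 Hek293 cells and a calcium dye, signals were followed for 180 s after compound, then for 180 s after EC80 dopamine, to detect inhibitors.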
D1 PAM: enhances dopamine response at the human D1 receptor. P21728. 0.036% of 360,000 active. potentiation, % at 10 µM. HEK293 TREx D1 cells, calcium flux, dopamine EC20 potentiation; in the data active means potentiation above about 30%; further: 0% is about no effect
TRHR enhancer: TRH receptor (human) allosteric enhancement. TRHR cells, fluo-8 calcium fluorescence, EC20 TRH enhancement. enhancement, % at 2 µM. 0.66% of 360,000 active. AID 493056. P34981; in the data active means enhancement above about 30%; further: 0% is about no effect
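Enhancer read-out: after compound pinning and an initial kinetic agonist-mode read, an EC20 of TRH (10 nM final) was injected and fluo-8 calcium signal (Ex 480/Em 530) followed at 1 s/cycle for 100 cycles in TRHR-expressing cells.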
The depositor's hits bear a star; . = no result given; ! = repeats disagree. Unless noted, no stated cut-off is given here; in the data, active means activation above about 30%; inactive means the rest.

SMILES	D1 ag	TRHR ag	D1 antag	D1 PAM	TRHR enhancer
CCOc1ccc(C2=NNC(c3cccs3)=Nc3ccc(OC)cc32)cc1	1	0	-38*	-5	0
COc1cccc(-c2nn(-c3ccccc3)cc2C(=O)O)c1	4	0	6	-3	-2
N#C/C(=C\c1ccc(Sc2nc3ccccc3[nH]2)o1)c1ccccc1	14	0	-34*	-7	-7
CCN(CC)c1ccc(S(=O)(=O)Nc2cc(Cl)ccc2Cl)cc1NC(=S)NC(=O)C1CCCC1	2	0	-32*	-5	-4
O=C(COc1ccc(Cl)cc1)Nc1ncc([N+](=O)[O-])s1	28	4	-32*	-4	-10
CC(=O)c1ccc(NC(=O)C(C)OC(=O)c2cccc(-n3cnnn3)c2)cc1 (stereo unspecified)	0	0	-10	-4	-8
Cc1cc(Br)ccc1NC(=O)C1(S(=O)(=O)c2ccc(Cl)cc2)CC1	1	-1	2	0	0
CCCCN1CC(c2nc3ccccc3n2CCCCOc2cccc(C)c2C)CC1=O (stereo unspecified)	1	0	-5	-1	6
CCOC(=O)C1=C(CN2CC(C)CC(C)C2)NC(=O)NC1c1ccc2c(c1)OCO2 (stereo unspecified)	31*	0	20	-2	10
CCOC(=O)Cc1csc(NC(=O)Cc2ccccc2[N+](=O)[O-])n1	-3	-1	-6	-8	-1
Cc1cc(NC(=O)c2c(Cl)c(C)nn2C)no1	2	0	-1	-13	-1
CCCCN(CCCC)CC(O)Cn1cc(/C=C/C(=O)c2ccccc2)c2ccccc21 (stereo unspecified)	13	2	-11	2	1
CN1C[C@@H]2C(c3ccccc3)C3(c4cccnc4)CC2(C3)[C@H]1c1ccccc1 (stereo partly specified)	2	0	-39*	-1	4
CC(C)c1ccc(Nc2cc(C(=O)NCCc3ccccc3)c3ccccc3n2)cc1	3	2	-5	-1	-5
Cc1cccc(-c2cc(C(=O)Nc3ccncc3)c3ccccc3n2)c1	0	0	-41*	-7	-1
O=C(NNC(=O)c1ccc(Cl)c(Cl)c1)c1cccnc1	1	0	-74*	-14	-5
O=C(COc1ccc(Cl)cc1)NCC(c1ccco1)S(=O)(=O)c1ccc(Cl)cc1 (stereo unspecified)	3	0	.	-4	11
CC(C)(C)c1cc(NS(=O)(=O)c2ccc(Br)s2)no1	1	0	-15	0	-12
CSc1ccc(/C=C2\C(=N)N3N=C(CC(=O)N4CCOCC4)SC3=NC2=O)cc1	5	1	-2	-4	-5
CCOC(=O)N1CCc2c(sc3c2c(=O)n(-c2ccccc2)c(=O)n3CC(=O)Nc2ccc(OC)cc2OC)C1	3	0	6	0	-4
COc1ccccc1CNC(=O)c1ccc(CS(=O)(=O)c2ccccc2C)o1	31*!	3	-38*!	1	-10
COC(=O)/C(N=Nc1c(C)n(C)n(-c2ccccc2)c1=O)=C(\C)O	1	0	-9	1	33*
COc1ccc(S(=O)(=O)Nc2cc3c(cc2NCc2ccccc2)n(C)c(=O)n3C)cc1	6	-1	-2	-2	19
Cc1cc(C)c2c(=O)cc(C(=O)NCCc3ccc(S(N)(=O)=O)cc3)oc2c1	3	1	-11	-1	14
Cc1ccc2ncc(C(=O)NCc3ccccc3Cl)c(=O)n2c1	-1	0	13	-5	7
SMILES	D1 ag	TRHR ag	D1 antag	D1 PAM	TRHR enhancer
COc1ccc(-c2cc(C(=O)O)c3c(C)nn(-c4ccccn4)c3n2)cc1	4	-1	-40*	-5	-1
O=C(CSCc1ccc(Cl)cc1)Nc1ccccc1O	5	0	-8	0	3
CCN1CCN(c2oc(-c3ccc(COc4ccc(C)cc4)o3)nc2C#N)CC1	1	1	-6	-2	-3
Cn1nnnc1SCC(=O)Nc1ccc(Oc2ccc(Cl)cc2)cc1	10	0	-30*	-2	5
Cc1ccccc1OCC(=O)N(Cc1ccc(C(C)C)cc1)C1CCS(=O)(=O)C1 (stereo unspecified)	2	1	18	2	7
CC1CCCCN1C(=O)Cn1c(=O)oc2cc(S(=O)(=O)N3CCCC3)ccc21 (stereo unspecified)	7	-2	9	-1	34*
N#Cc1nc(Nc2cc(F)cc(F)c2)nc(Nc2cc(F)cc(F)c2)n1	2	-2	-20	-2	7
O=C(NCc1ccccc1Cl)c1cc(-c2ccccc2)n[nH]1	1	-1	-6	-3	0
CCc1ccccc1NC(=O)Nc1cc(C(=O)NCc2cccc(F)c2)ccc1N1CCCC1	3	0	-14	-1	-6
Cc1cc(C)nc(NS(=O)(=O)c2ccc(NC(=O)C3COc4ccccc4O3)cc2)n1 (stereo unspecified)	5	-1	-60*	-2	2
Cc1ccc(CNC(=O)c2cc(=O)c3cc(C)ccc3o2)cc1	60*!	-1	2	-10	10
NS(=O)(=O)c1ccc(CCNC(=O)CNCCc2ccc(C(F)(F)F)cc2)cc1	0	1	7	0	2
Cc1ccc(NC(=O)Nc2ccno2)cc1	1	0	-37*	-9	-1
CCc1ccc(OCC(=O)Nc2ccc(S(=O)(=O)Nc3ccccn3)cc2)cc1	42*	0	-17	-6	7
COc1ccc(OCC(=O)Nc2ccc(-c3nc4cc(C)cc(C)c4o3)cc2)cc1	-1	-1	-9	0	10
Cc1ccc(OCC(=O)Nc2ccc(OCc3cc(=O)n4ccsc4n3)cc2)cc1	144*	-1	3	1	-4
O=C(CCCn1c(=O)[nH]c2ccsc2c1=O)N1CCN(c2ccccn2)CC1	0	0	-6	-1	30*
CCOc1ccc(NS(=O)(=O)c2ccc(C(=O)NCc3ccccn3)cc2)cc1	33*	5	8	-19	-2
CCc1nc2ccccc2c(C(=O)NCc2ccccc2)c1C	1	-2	-49*	-3	-6
O=C(CN1C(=O)CCSc2ccccc21)Nc1ccc(C(F)(F)F)cc1	18	-1	-24	-6	10
c1ccc2c(c1)nc(N1CCOCC1)c1c3ccccc3[nH]c21	4	0	-57*	-4	-5
O=C(CSc1nnc(Cn2nnc3ccccc32)o1)N(Cc1ccc(F)cc1)c1ccccc1	2	0	-41*	-3	-4
CCN(CC)c1ccc(/C=C(\C#N)C(=O)c2ccc(Br)cc2)cc1	259*	109*	-48*	-10	7
CCOC(=O)c1c(C)n(-c2ccc(OC)cc2)c2ccc(O)c(CN(C)C)c12	14	3	5	0	-8
